# Measurements reported in PubChem BioAssay AID1159580 (chemical genetic matrix, 2015).
# About 2,000 (36%) of roughly 5,500 compounds were called active. Another 18% or so got no clear call; they are omitted. Some of the results follow. A number with no mark means an inactive call. Rule as the data show it: active = normalized growth mostly below about 0.91 (no sharp cut-off); inconclusive = no clear call, values can overlap the other calls; inactive = mostly above about 0.92.
# Test: chemical genetic growth profiling, strain panel (AID 1159580);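 also: tested at 20 µM; growth read once vehicle control cultures reached saturation at 30 °C; 1 = growth at the plate median or of vehicle wells; lower values mean less growth of the strain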
# Conditions: growth OD
compound,measurement,setting,value
CN1C2CCC1CC(OC(c1ccccc1)c1ccccc1)C2 (stereo not given),normalized growth,"S. cerevisiae deletion strains, locus YJR043C, strain POL32, active compounds read low",0.95
same,normalized growth,"S. cerevisiae deletion strains, locus YJR075W, strain HOC1, active compounds read low",0.847 (active)
same,normalized growth,"S. cerevisiae deletion strains, locus YKL009W, strain mrt4, active compounds read low",0.918
same,normalized growth,"S. cerevisiae deletion strains, locus YKL068W, active compounds read low",0.986
same,normalized growth,"S. cerevisiae deletion strains, locus YKL085W, strain MDH1 (second series), active compounds read low",0.978
same,normalized growth,"S. cerevisiae deletion strains, locus YKL085W, strain MDH1, active compounds read low",0.978
same,normalized growth,"S. cerevisiae deletion strains, locus YKL160W, strain elf1, active compounds read low",1
same,normalized growth,"S. cerevisiae deletion strains, locus YKR001C, strain vps1, active compounds read low",0.926
same,normalized growth,"S. cerevisiae deletion strains, locus YKR026C, strain gcn3, active compounds read low",0.972
same,normalized growth,"S. cerevisiae deletion strains, locus YKR091W, strain srl3, active compounds read low",0.971
same,normalized growth,"S. cerevisiae deletion strains, locus YLL001W, strain dnm1, active compounds read low",1.01
same,normalized growth,"S. cerevisiae deletion strains, locus YLL026W, active compounds read low",0.991
same,normalized growth,"S. cerevisiae deletion strains, locus YLL041C, strain sdh2, active compounds read low",0.995
same,normalized growth,"S. cerevisiae deletion strains, locus YLR027C, strain aat2, active compounds read low",0.989
same,normalized growth,"S. cerevisiae deletion strains, locus YLR039C, strain RIC1, active compounds read low",0.795
same,normalized growth,"S. cerevisiae deletion strains, locus YLR058C, strain SHM2, active compounds read low",0.91
same,normalized growth,"S. cerevisiae deletion strains, locus YLR102C, strain apc9, active compounds read low",0.996
same,normalized growth,"S. cerevisiae deletion strains, locus YLR221C, strain rsa3, active compounds read low",0.985
same,normalized growth,"S. cerevisiae deletion strains, locus YLR258W, strain gsy2, active compounds read low",0.982
same,normalized growth,"S. cerevisiae deletion strains, locus YLR262C, strain YPT6 (second series), active compounds read low",1.04
same,normalized growth,"S. cerevisiae deletion strains, locus YLR262C, strain YPT6, active compounds read low",0.647
same,normalized growth,"S. cerevisiae deletion strains, locus YLR268W, strain sec22, active compounds read low",0.96
same,normalized growth,"S. cerevisiae deletion strains, locus YLR320W, strain mms22, active compounds read low",0.951
same,normalized growth,"S. cerevisiae deletion strains, locus YLR330W, strain CHS5, active compounds read low",0.809 (active)
same,normalized growth,"S. cerevisiae deletion strains, locus YLR342W, strain FKS1 (second series), active compounds read low",0.842
same,normalized growth,"S. cerevisiae deletion strains, locus YLR342W, strain FKS1, active compounds read low",0.997
same,normalized growth,"S. cerevisiae deletion strains, locus YLR357W, strain rsc2, active compounds read low",0.958
same,normalized growth,"S. cerevisiae deletion strains, locus YLR370C, strain arc18, active compounds read low",0.987
same,normalized growth,"S. cerevisiae deletion strains, locus YLR371W, strain rom2, active compounds read low",0.969
same,normalized growth,"S. cerevisiae deletion strains, locus YLR384C, strain iki3, active compounds read low",0.999
same,normalized growth,"S. cerevisiae deletion strains, locus YLR418C, strain cdc73, active compounds read low",0.814 (active)
same,normalized growth,"S. cerevisiae deletion strains, locus YML016C, strain PPZ1, active compounds read low",0.981
same,normalized growth,"S. cerevisiae deletion strains, locus YML032C, strain rad52, active compounds read low",0.979
same,normalized growth,"S. cerevisiae deletion strains, locus YML120C, strain ndi1, active compounds read low",0.985
same,normalized growth,"S. cerevisiae deletion strains, locus YML124C, strain tub3, active compounds read low",0.993
same,normalized growth,"S. cerevisiae deletion strains, locus YMR058W, strain fet3, active compounds read low",0.978
same,normalized growth,"S. cerevisiae deletion strains, locus YMR078C, strain ctf18, active compounds read low",0.954
same,normalized growth,"S. cerevisiae deletion strains, locus YMR125W, strain sto1, active compounds read low",0.963
same,normalized growth,"S. cerevisiae deletion strains, locus YMR129W, active compounds read low",0.984
same,normalized growth,"S. cerevisiae deletion strains, locus YMR205C, strain PFK2, active compounds read low",0.969
same,normalized growth,"S. cerevisiae deletion strains, locus YMR223W, strain ubp8, active compounds read low",0.948
same,normalized growth,"S. cerevisiae deletion strains, locus YMR231W, strain pep5, active compounds read low",1
same,normalized growth,"S. cerevisiae deletion strains, locus YMR263W, strain SAP30, active compounds read low",1
same,normalized growth,"S. cerevisiae deletion strains, locus YMR307W, strain GAS1, active compounds read low",0.807
same,normalized growth,"S. cerevisiae deletion strains, locus YNL067W, strain RPL9B, active compounds read low",0.898
same,normalized growth,"S. cerevisiae deletion strains, locus YNL071W, strain lat1, active compounds read low",0.964
same,normalized growth,"S. cerevisiae deletion strains, locus YNL128W, strain TEP1, active compounds read low",0.925
same,normalized growth,"S. cerevisiae deletion strains, locus YNL175C, strain NOP13, active compounds read low",1.03
same,normalized growth,"S. cerevisiae deletion strains, locus YNL197C, strain WHI3, active compounds read low",1.03
same,normalized growth,"S. cerevisiae deletion strains, locus YNL209W, strain ssb2, active compounds read low",0.981
same,normalized growth,"S. cerevisiae deletion strains, locus YNL224C, strain SQS1, active compounds read low",1.01
same,normalized growth,"S. cerevisiae deletion strains, locus YNL233W, strain BNI4, active compounds read low",0.766 (active)
same,normalized growth,"S. cerevisiae deletion strains, locus YNL248C, strain rpa49, active compounds read low",0.969
same,normalized growth,"S. cerevisiae deletion strains, locus YNL250W, strain rad50, active compounds read low",0.971
same,normalized growth,"S. cerevisiae deletion strains, locus YNL271C, strain bni1, active compounds read low",0.967
same,normalized growth,"S. cerevisiae deletion strains, locus YNL298W, strain CLA4, active compounds read low",0.95
same,normalized growth,"S. cerevisiae deletion strains, locus YNL307C, strain MCK1, active compounds read low",0.91
same,normalized growth,"S. cerevisiae deletion strains, locus YNL322C, strain KRE1 (second series), active compounds read low",0.98
same,normalized growth,"S. cerevisiae deletion strains, locus YNL322C, strain KRE1, active compounds read low",0.973
same,normalized growth,"S. cerevisiae deletion strains, locus YNR049C, strain mso1, active compounds read low",0.984
same,normalized growth,"S. cerevisiae deletion strains, locus YNR052C, strain pop2, active compounds read low",0.972
same,normalized growth,"S. cerevisiae deletion strains, locus YOL006C, strain TOP1, active compounds read low",0.597
same,normalized growth,"S. cerevisiae deletion strains, locus YOL012C, strain htz1",1
same,normalized growth,"S. cerevisiae deletion strains, locus YOL147C, strain pex11, active compounds read low",0.985
same,normalized growth,"S. cerevisiae deletion strains, locus YOR001W, strain rrp6, active compounds read low",0.99
same,normalized growth,"S. cerevisiae deletion strains, locus YOR061W, strain CKA2, active compounds read low",0.979
same,normalized growth,"S. cerevisiae deletion strains, locus YOR069W, strain VPS5, active compounds read low",0.971
same,normalized growth,"S. cerevisiae deletion strains, locus YOR070C, strain gyp1, active compounds read low",0.989
same,normalized growth,"S. cerevisiae deletion strains, locus YOR080W, strain dia2, active compounds read low",0.989
same,normalized growth,"S. cerevisiae deletion strains, locus YOR083W, strain WHI5 (second series), active compounds read low",0.998
same,normalized growth,"S. cerevisiae deletion strains, locus YOR083W, strain WHI5, active compounds read low",0.998
same,normalized growth,"S. cerevisiae deletion strains, locus YOR106W, strain vam3, active compounds read low",1
same,normalized growth,"S. cerevisiae deletion strains, locus YOR136W, strain idh2, active compounds read low",0.972
same,normalized growth,"S. cerevisiae deletion strains, locus YOR144C, strain elg1, active compounds read low",0.993
same,normalized growth,"S. cerevisiae deletion strains, locus YOR184W, strain ser1, active compounds read low",0.774 (active)
same,normalized growth,"S. cerevisiae deletion strains, locus YOR265W, strain rbl2, active compounds read low",0.988
same,normalized growth,"S. cerevisiae deletion strains, locus YOR270C, strain vph1, active compounds read low",0.943
same,normalized growth,"S. cerevisiae deletion strains, locus YOR290C, strain snf2, active compounds read low",0.967
same,normalized growth,"S. cerevisiae deletion strains, locus YOR316C, strain cot1, active compounds read low",0.986
same,normalized growth,"S. cerevisiae deletion strains, locus YPL051W, strain arl3, active compounds read low",0.995
same,normalized growth,"S. cerevisiae deletion strains, locus YPL078C, strain atp4, active compounds read low",0.998
same,normalized growth,"S. cerevisiae deletion strains, locus YPL106C, strain sse1, active compounds read low",0.912
same,normalized growth,"S. cerevisiae deletion strains, locus YPL240C, strain hsp82, active compounds read low",0.995
same,normalized growth,"S. cerevisiae deletion strains, locus YPL241C, strain CIN2, active compounds read low",0.999
same,normalized growth,"S. cerevisiae deletion strains, locus YPR119W, strain clb2, active compounds read low",0.973
same,normalized growth,"S. cerevisiae deletion strains, locus YPR141C, strain kar3, active compounds read low",0.966
same,normalized growth,"S. cerevisiae deletion strains, locus YPR163C, strain tif3, active compounds read low",0.952
same,normalized growth,"S. cerevisiae deletion strains, locus YPR167C, strain met16, active compounds read low",0.965
same,normalized growth,"S. cerevisiae deletion strains, strain wtn01, active compounds read low",0.977
same,normalized growth,"S. cerevisiae strains, strain wild type, active compounds read low",0.882 (active)
